In article PMC8384837, “Expanding the binding specificity for RNA recognition by a PUF domain”:
Substitutions are numbered along the chain they refer to.

Columns and labels:
Experiment in all cases: yeast three-hybrid, YBZ-1, SC-Leu-His + 0.5 mM 3-AT, 4 days
Conditions in all cases: tags: N-Gal4 AD-HA kept; label: inside an RPR1-promoter hybrid RNA with tandem MS2 sites; ssRNA
PUM1 PUF domain R3-FFG = PUM1 PUF domain R3-FFG (Homo sapiens, UniProt Q14671 828-1176, C935F;R936F;Q939G)
Outline: (§1)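 Pumilio-1 PUF domain libraries, randomized (NNK) at the three base-contacting residues of each repeat, were co-expressed with matching RNA elements from a centromeric plasmid in strain YBZ-1 (LexA–MS2 coat fusion, HIS3 reporter). Transformants were plated on SC-Leu (input) and SC-Leu-His + 0.5 mM 3-AT (selection) for four days, and repeat regions were PCR-amplified and Illumina-sequenced. The interaction score is the log2 change in variant frequency from input to selection, with pseudocount 1 where absent.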

PUM1 PUF domain R3-LWV = PUM1 PUF domain R3-LWV (Homo sapiens, UniProt Q14671 828-1176, C935L;R936W;Q939V)
Outline: as §1

PUM1 PUF domain R5-KFC = PUM1 PUF domain R5-KFC (Homo sapiens, UniProt Q14671 828-1176, C1007K;R1008F;Q1011C)
Outline: as §1

PUM1 PUF domain R6-MWR = molecular target: T1, PUM1 PUF domain R6-MWR (Homo sapiens, UniProt Q14671 828-1176, N1043M;Y1044W;Q1047R)
T1 sequence: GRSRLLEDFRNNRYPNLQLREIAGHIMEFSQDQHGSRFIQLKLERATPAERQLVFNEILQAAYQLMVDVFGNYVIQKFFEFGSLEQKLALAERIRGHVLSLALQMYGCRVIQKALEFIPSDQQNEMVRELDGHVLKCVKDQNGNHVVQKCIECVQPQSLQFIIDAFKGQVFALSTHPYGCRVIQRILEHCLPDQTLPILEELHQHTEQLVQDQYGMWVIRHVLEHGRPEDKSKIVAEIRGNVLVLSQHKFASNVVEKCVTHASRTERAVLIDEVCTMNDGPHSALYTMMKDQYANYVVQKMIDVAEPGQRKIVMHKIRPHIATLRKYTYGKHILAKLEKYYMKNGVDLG
Outline: as §1

PUM1 PUF domain R3-DWE = PUM1 PUF domain R3-DWE (Homo sapiens, UniProt Q14671 828-1176, C935D;R936W;Q939E)
Outline: as §1

PUM1 PUF domain R5-RRE = PUM1 PUF domain R5-RRE (Homo sapiens, UniProt Q14671 828-1176, C1007R;Q1011E)
Outline: as §1

PUM1 PUF domain R5-KFW = PUM1 PUF domain R5-KFW (Homo sapiens, UniProt Q14671 828-1176, C1007K;R1008F;Q1011W)
Outline: as §1

PUM1 PUF domain R6-FWT = molecular target: T2, PUM1 PUF domain R6-FWT (Homo sapiens, UniProt Q14671 828-1176, N1043F;Y1044W;Q1047T)
T2 sequence: T1 sequence with M216F, R220T
Outline: as §1

PUM1 PUF domain R8-RYV = PUM1 PUF domain R8-RYV (Homo sapiens, UniProt Q14671 828-1176, N1122R;Q1126V)
Outline: as §1

PUM1 PUF domain R4-EHI = PUM1 PUF domain R4-EHI (Homo sapiens, UniProt Q14671 828-1176, N971E;Q975I)
Outline: as §1

PUM1 PUF domain R8-PYY = PUM1 PUF domain R8-PYY (Homo sapiens, UniProt Q14671 828-1176, N1122P;Q1126Y)
Outline: as §1

PUM1 PUF domain R7-GPK = PUM1 PUF domain R7-GPK (Homo sapiens, UniProt Q14671 828-1176, S1079G;N1080P;E1083K)
Outline: as §1

PUM1 PUF domain R2-LFL = PUM1 PUF domain R2-LFL (Homo sapiens, UniProt Q14671 828-1176, N899L;Y900F;Q903L)
Outline: as §1

PUM1 PUF domain R5-GTR = PUM1 PUF domain R5-GTR (Homo sapiens, UniProt Q14671 828-1176, C1007G;R1008T;Q1011R)
Outline: as §1

PUM1 PUF domain R5-SKN = PUM1 PUF domain R5-SKN (Homo sapiens, UniProt Q14671 828-1176, C1007S;R1008K;Q1011N)
Outline: as §1

PUM1 PUF domain R3-RRL = PUM1 PUF domain R3-RRL (Homo sapiens, UniProt Q14671 828-1176, C935R;Q939L)
Outline: as §1

PUM1 PUF domain R3-RSV = PUM1 PUF domain R3-RSV (Homo sapiens, UniProt Q14671 828-1176, C935R;R936S;Q939V)
Outline: as §1

PUM1 PUF domain R6-TWQ = molecular target: T3, PUM1 PUF domain R6-TWQ (Homo sapiens, UniProt Q14671 828-1176, N1043T;Y1044W)
T3 sequence: T1 sequence with M216T, R220Q
Outline: as §1

PUM1 PUF domain R6-VFH = molecular target: T4, PUM1 PUF domain R6-VFH (Homo sapiens, UniProt Q14671 828-1176, N1043V;Y1044F;Q1047H)
T4 sequence: T1 sequence with M216V, W217F, R220H
Outline: as §1

PUM1 PUF domain R6-LWE = molecular target: T5, PUM1 PUF domain R6-LWE (Homo sapiens, UniProt Q14671 828-1176, N1043L;Y1044W;Q1047E)
T5 sequence: T1 sequence with M216L, R220E
Outline: as §1

Sequence of PUM1 PUF domain R5-RRE (Q14671 828-1176 C1007R/Q1011E): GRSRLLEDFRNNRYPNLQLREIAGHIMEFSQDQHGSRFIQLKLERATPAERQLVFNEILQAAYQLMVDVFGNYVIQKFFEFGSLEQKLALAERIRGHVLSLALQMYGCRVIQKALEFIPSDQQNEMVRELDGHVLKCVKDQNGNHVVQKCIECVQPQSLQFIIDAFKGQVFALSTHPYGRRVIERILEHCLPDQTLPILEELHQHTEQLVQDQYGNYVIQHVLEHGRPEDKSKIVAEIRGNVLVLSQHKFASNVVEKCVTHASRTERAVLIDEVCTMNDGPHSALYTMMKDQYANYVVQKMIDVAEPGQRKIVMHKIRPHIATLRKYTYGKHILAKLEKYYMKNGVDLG

Sequence: GGCUAGAACUAGUGGAUCCCCCGGCGCCCGGCGGCUCGAGCCCGGGUAAGUGUAAGUAGUCUGCAUGCCGCCGGGCGCCAUGCCUGCAGGUCGACUCUAGAAAACAUG
- binding signal (PUM1 PUF domain R3-FFG): 7.59 log2 enrichment (interaction score)
- binding signal (PUM1 PUF domain R3-LWV): 4 log2 enrichment (interaction score)

Sequence: GGCUAGAACUAGUGGAUCCCCCGGCGCCCGGCGGCUCGAGCCCGGGUAAGUGUAAAUAGUCUGCAUGCCGCCGGGCGCCAUGCCUGCAGGUCGACUCUAGAAAACAUG
- binding signal (PUM1 PUF domain R5-KFC): 5.41 log2 enrichment (interaction score)
- binding signal (PUM1 PUF domain R6-MWR): 7.74 log2 enrichment (interaction score)
- binding signal (PUM1 PUF domain R3-DWE): 2.3 log2 enrichment (interaction score)
- binding signal (PUM1 PUF domain R5-RRE): 1.27 log2 enrichment (interaction score)
- binding signal (PUM1 PUF domain R5-KFW): 3.83 log2 enrichment (interaction score)
- binding signal (PUM1 PUF domain R3-FFG): 3.38 log2 enrichment (interaction score)
- binding signal (PUM1 PUF domain R3-LWV): 3.07 log2 enrichment (interaction score)
- binding signal (PUM1 PUF domain R6-FWT): 4.41 log2 enrichment (interaction score)
- binding signal (PUM1 PUF domain R8-RYV): 4.92 log2 enrichment (interaction score)
- binding signal (PUM1 PUF domain R4-EHI): 3.46 log2 enrichment (interaction score)
- binding signal (PUM1 PUF domain R8-PYY): 2.84 log2 enrichment (interaction score)

Sequence: GGCUAGAACUAGUGGAUCCCCCGGCGCCCGGCGGCUCGAGCCCGGGUAAGCGUAAAUAGUCUGCAUGCCGCCGGGCGCCAUGCCUGCAGGUCGACUCUAGAAAACAUG
- binding signal (PUM1 PUF domain R8-RYV): 6.01 log2 enrichment (interaction score)
- binding signal (PUM1 PUF domain R8-PYY): 3.73 log2 enrichment (interaction score)

Sequence: GGCUAGAACUAGUGGAUCCCCCGGCGCCCGGCGGCUCGAGCCCGGGUAAGUGUGAAUAGUCUGCAUGCCGCCGGGCGCCAUGCCUGCAGGUCGACUCUAGAAAACAUG
- binding signal (PUM1 PUF domain R5-RRE): 2.27 log2 enrichment (interaction score)

Sequence: GGCUAGAACUAGUGGAUCCCCCGGCGCCCGGCGGCUCGAGCCCGGGUAAGUUUAAAUAGUCUGCAUGCCGCCGGGCGCCAUGCCUGCAGGUCGACUCUAGAAAACAUG
- binding signal (PUM1 PUF domain R7-GPK): 3.11 log2 enrichment (interaction score)

Sequence: GGCUAGAACUAGUGGAUCCCCCGGCGCCCGGCGGCUCGAGCCCGGGUAAGUGUAAAAAGUCUGCAUGCCGCCGGGCGCCAUGCCUGCAGGUCGACUCUAGAAAACAUG
- binding signal (PUM1 PUF domain R2-LFL): 5.51 log2 enrichment (interaction score)

Sequence: GGCUAGAACUAGUGGAUCCCCCGGCGCCCGGCGGCUCGAGCCCGGGUAAGUGUCAAUAGUCUGCAUGCCGCCGGGCGCCAUGCCUGCAGGUCGACUCUAGAAAACAUG
- binding signal (PUM1 PUF domain R5-KFC): 3.89 log2 enrichment (interaction score)
- binding signal (PUM1 PUF domain R5-RRE): 4.96 log2 enrichment (interaction score)
- binding signal (PUM1 PUF domain R5-KFW): 4.73 log2 enrichment (interaction score)
- binding signal (PUM1 PUF domain R5-GTR): 4.92 log2 enrichment (interaction score)
- binding signal (PUM1 PUF domain R5-SKN): 1.73 log2 enrichment (interaction score)

Sequence: GGCUAGAACUAGUGGAUCCCCCGGCGCCCGGCGGCUCGAGCCCGGGUAAGUGUAAUUAGUCUGCAUGCCGCCGGGCGCCAUGCCUGCAGGUCGACUCUAGAAAACAUG
- binding signal (PUM1 PUF domain R3-RRL): 3.07 log2 enrichment (interaction score)
- binding signal (PUM1 PUF domain R3-FFG): 3.8 log2 enrichment (interaction score)
- binding signal (PUM1 PUF domain R3-LWV): 3.36 log2 enrichment (interaction score)
- binding signal (PUM1 PUF domain R3-RSV): 3.06 log2 enrichment (interaction score)

Sequence: GGCUAGAACUAGUGGAUCCCCCGGCGCCCGGCGGCUCGAGCCCGGGUAAGUGCAAAUAGUCUGCAUGCCGCCGGGCGCCAUGCCUGCAGGUCGACUCUAGAAAACAUG
- binding signal (PUM1 PUF domain R6-MWR): 2.97 log2 enrichment (interaction score)

Sequence: GGCUAGAACUAGUGGAUCCCCCGGCGCCCGGCGGCUCGAGCCCGGGUAAGUGUUAAUAGUCUGCAUGCCGCCGGGCGCCAUGCCUGCAGGUCGACUCUAGAAAACAUG
- binding signal (PUM1 PUF domain R5-KFC): 5.65 log2 enrichment (interaction score)
- binding signal (PUM1 PUF domain R5-RRE): 5.72 log2 enrichment (interaction score)
- binding signal (PUM1 PUF domain R5-SKN): 2.59 log2 enrichment (interaction score)

Sequence: GGCUAGAACUAGUGGAUCCCCCGGCGCCCGGCGGCUCGAGCCCGGGUAAGUGAAAAUAGUCUGCAUGCCGCCGGGCGCCAUGCCUGCAGGUCGACUCUAGAAAACAUG
- binding signal (PUM1 PUF domain R6-MWR): 3.34 log2 enrichment (interaction score)
- binding signal (PUM1 PUF domain R6-TWQ): 2.43 log2 enrichment (interaction score)
- binding signal (PUM1 PUF domain R6-VFH): 3.39 log2 enrichment (interaction score)
- binding signal (PUM1 PUF domain R6-LWE): 3.79 log2 enrichment (interaction score)
